Results on 89 compounds are retold here after PubChem BioAssay AID504652 (National Center for Advancing Translational Sciences (NCATS), 2011).

Values joined by “and” are separate entries in the source; they are usually repeats but may differ in a detail not shown here. Equal values may be shown once. Out of some 360,000 compounds screened, about 11,000 (3.1%) were called active. Cut-off read from the data, not from the text of the source: active = activity change below about -30%; inactive = the rest. This excerpt belongs to a sample that is enriched for actives.
% is set by controls: 0 for no effect and ±100 for the full control effect.

Sequence of D(1A) dopamine receptor (Homo sapiens) (P21728 whole entry, looked up): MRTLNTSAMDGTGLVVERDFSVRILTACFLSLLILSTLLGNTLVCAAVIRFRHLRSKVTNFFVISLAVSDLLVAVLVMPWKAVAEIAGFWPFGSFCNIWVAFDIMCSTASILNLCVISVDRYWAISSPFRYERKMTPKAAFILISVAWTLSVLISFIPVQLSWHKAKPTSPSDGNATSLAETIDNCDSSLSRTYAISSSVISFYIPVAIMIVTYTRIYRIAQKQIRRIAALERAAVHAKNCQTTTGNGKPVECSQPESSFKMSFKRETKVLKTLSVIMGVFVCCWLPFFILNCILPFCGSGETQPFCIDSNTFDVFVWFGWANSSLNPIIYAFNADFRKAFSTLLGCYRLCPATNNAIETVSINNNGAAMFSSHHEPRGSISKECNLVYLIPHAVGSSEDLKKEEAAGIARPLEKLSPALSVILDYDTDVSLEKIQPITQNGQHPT

This assay concerns the target D(1A) dopamine receptor (Homo sapiens) (UniProt P21728). Description: Antagonist of Human D 1 Dopamine Receptor: qHTS. To be noted: HEK293 TREx D1 cells, calcium flux, dopamine EC80; at 10 µM; hits give low values. A digest of the protocol:
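Calcium flux readout: force-coupled, inducible Hek293 Trex D1 line, cells induced overnight at 30 C with tetracycline, dye-loaded 30–90 min at RT. Antagonism scored against EC80 dopamine challenge given 180 s after compound.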
On the technique in general: In qHTS, concentration-response curves come from the screen itself.
As for `CCc1nccn1S(=O)(=O)c1cc(Br)ccc1Br`, the activity change, negative = inhibition is -13.3% (inactive). Under `O=C(CSc1nnc(SCc2ccc(F)cc2)s1)Nc1ccc(C(=O)O)cc1` stands 6.86% (inactive); under `Cc1nc(SC(C)C)[nH]c(=O)c1Cc1ccccc1`, -31.2% (active). To `COc1cccc(NC(=O)CSc2cc(=O)n(C)c3ccc(Cl)cc23)c1` belongs -17.9% (inactive); to `O=C(CCn1c(=O)c2ccccc2n(Cc2ccc(Cl)cc2)c1=O)NCc1ccc2c(c1)OCO2`, -2.86% (inactive); to `COc1cc([N+](=O)[O-])cc([N+](=O)[O-])c1NC(=O)N1CCOCC1`, -32.7% (active). Regarding `O=C(CO/N=C/c1ccc(OC(F)F)cc1)NCc1ccc(F)cc1`, the activity change, negative = inhibition is -6.98% (inactive). Under `O=C(NCCOc1cccnc1)c1ccc(OC2CCN(Cc3ccccn3)CC2)cc1` stands -0.574% (inactive). With `COc1ccccc1C(=O)NC(CCSC)C(=O)N1CCN(C(C)=O)CC1` (centres undefined), the activity change, negative = inhibition is -23.2% (inactive). Take `Cc1nn(C)c(C)c1NS(=O)(=O)c1ccc(OC(F)(F)F)cc1`: the activity change, negative = inhibition is -90.7% (active). Under `CC(C)Oc1ccc(CN2CCC(n3nccc3NC(=O)c3cccnc3)CC2)cc1` stands 8.77% (inactive). For `CN(C)CCCN1C(=O)CSC1c1ccc([N+](=O)[O-])cc1` (centres undefined), the activity change, negative = inhibition is 26.5% (inactive). To `CC(C)Cn1c(=O)c2ccccc2n2c(CCC(=O)N3CCN(c4cccc(Cl)c4)CC3)nnc12` belongs -9.12% (inactive); to `COc1cc(CNCCSc2nnnn2C)ccc1OCc1ccc(Cl)cc1Cl`, 0.753% (inactive). With `COc1cccc(CNS(=O)(=O)c2ccc3c(c2)CC(C)N3C(=O)C2CCC2)c1` (centres undefined), the activity change, negative = inhibition is -10.7% (inactive) and -1% (inactive). As for `O=C(Cc1ccc(Cl)cc1)NCC(c1cccs1)S(=O)(=O)c1ccc(Cl)cc1` (centres undefined), the activity change, negative = inhibition is 4.53% (inactive). To `COc1ccccc1C(=O)OCC(=O)NCCNC(=O)COC(=O)c1ccccc1OC` belongs 9.27% (inactive); to `O=C(CSc1ccccc1)Nc1cccc(S(=O)(=O)N2CCOCC2)c1`, -24.4% (inactive); to `Cc1cc(Cl)ccc1OCCCC(=O)NCc1ccccn1`, -2.23% (inactive). To `CCCOc1ccc(C(=O)Nc2ccc3oc(-c4cccc(Cl)c4Cl)nc3c2)cc1` belongs 6.25% (inactive); to `CCOC(=O)c1ccc(NC(=O)C2CCN(S(=O)(=O)c3ccc4c(c3)CCCC(=O)N4)CC2)cc1`, 2.67% (inactive). Take `COc1cc(C(=O)N/C(=C\c2cn(C)c3ccccc23)C(=O)N2CCOCC2)cc(OC)c1OC`: the activity change, negative = inhibition is -33.6% (active).

Take `O=C(NCc1ccco1)C1CCCN(S(=O)(=O)c2cnc[nH]2)C1` (centres undefined): the activity change, negative = inhibition is 6.39% (inactive). With `CCOc1ccc(CCNC(=O)CN(c2ccc(C)cc2)S(=O)(=O)N(C)C)cc1OCC`, the activity change, negative = inhibition was 6.83% (inactive). Turning to `COc1cc2[nH]c(=O)n(Cc3ccc(C(=O)NCc4ccc(C)cc4)cc3)c(=O)c2cc1OC`, the activity change, negative = inhibition was 1.6% (inactive). To `NC(=O)CC[C@@H]1NC(=O)[C@H](CO)NC(=O)c2cc([N+](=O)[O-])cc(I)c2NCC[C@@H](C(N)=O)NC1=O` belongs -14% (inactive). For the compound `S=c1[nH]nc(NCCc2ccccc2)s1`, the activity change, negative = inhibition was 0.618% (inactive). As to `CC(C)c1ccc(NS(=O)(=O)c2ccc3[nH]cc(C(=O)NC4CCCC4)c(=O)c3c2)cc1`, the activity change, negative = inhibition was 19.6% (inactive). As for `CN(C)CCCn1c(-c2ccc(Cl)cc2)csc1=Nc1ccccc1`, the activity change, negative = inhibition is -34.7% (active). For the compound `COc1ccc(C(=O)Nc2ccc(-n3nncc3-c3ccccc3)cc2)cc1OC`, the activity change, negative = inhibition is -8.31% (inactive).

As for `CCc1ccccc1N1C(=O)CN(S(=O)(=O)CC)CC1(C)C(=O)NC1CCCCC1` (centres undefined), the activity change, negative = inhibition is -10.1% (inactive). To `CCCCCCn1nnc2sc(-c3ccccc3)cc2c1=O` belongs 0.186% (inactive); to `Cc1ccc2cccc(OCCCOc3ccccc3CO)c2n1`, -71.7% (active); to `CN(CC(=O)NNC(=O)CNC(=O)c1ccccc1Cl)S(=O)(=O)c1ccc(Cl)cc1`, -11.4% (inactive). Regarding `CCCCN1C(=O)c2[nH]nc(-c3ccccc3O)c2C1c1cccc(OCc2ccccc2)c1` (centres undefined), the activity change, negative = inhibition is 6.88% (inactive). To `Cc1ccc(NC(=O)CN2C(=O)CC(C)Sc3ccccc32)c(C)c1` (centres undefined) belongs 5.35% (inactive). Under `CCn1c(C)c(C)c2cc(C(=O)NCCc3cc(OC)ccc3OC)ccc21` stands 13.1% (inactive); under `CC(=O)c1sc(N/N=C/c2ccc(C(C)C)cc2)nc1C`, -11% (inactive); under `CN(C)S(=O)(=O)N1CCN(c2ccc([N+](=O)[O-])cc2)CC1`, -43% (active). Take `Cc1ccc(-c2cn3c(n2)sc2cc(C(=O)NCCCc4ccccc4)ccc23)cc1`: the activity change, negative = inhibition is 7% (inactive).

`O=C(CCC1N=C2c3ccccc3N=C(SCc3ccccc3F)N2C1=O)NCCc1ccccc1` (centres undefined): the activity change, negative = inhibition was 14.5% (inactive).

Take `COc1cc(C(=O)OCC(=O)NC(C)CCc2ccccc2)cc(OC)c1OC` (centres undefined): the activity change, negative = inhibition is 0.765% (inactive). To `CC1CCN(C(=S)c2cccc([N+](=O)[O-])c2)CC1` belongs -12.4% (inactive); to `CCCC(=O)Nc1ccc2oc(-c3ccc(O)c(Br)c3)nc2c1`, -6.2% (inactive); to `CC(=O)Nc1cccc(OCC(=O)/C=C2\N(C)c3ccccc3C2(C)C)c1`, -35.4% (active).

Consider `COc1ccc(S(=O)(=O)NCC(c2ccc(N(C)C)cc2)N2CCc3ccccc32)cc1OC` (centres undefined), for which the activity change, negative = inhibition is -64.5% (active). To `COc1ccccc1Cc1nc2ccccc2nc1SCC(=O)N1CCCc2ccccc21` belongs -2.97% (inactive); to `COc1cc(NC(=O)c2ccccc2NS(=O)(=O)c2ccc(Cl)s2)cc(OC)c1`, -11.8% (inactive). To `CCCC12CN3CC(CCC)(CN(C1)C3c1c[nH]c3ccc(OC)cc13)C2=O` (centres undefined) belongs -7% (inactive); to `Cc1ccccc1CNC(=O)c1ccc(NC(=O)N2CCCCc3ccccc32)cc1`, 12.4% (inactive). Under `CCc1ccc(Oc2coc3cc(OC(=O)c4cc5ccccc5oc4=O)ccc3c2=O)cc1` stands -33.2% (active). Regarding `COC(=O)/C=C\C(=O)Nc1cccc([N+](=O)[O-])c1`, the activity change, negative = inhibition is 16.7% (inactive). To `CCOc1ccccc1C(=O)NCC(c1ccc(N(C)C)cc1)N1CCCC1` (centres undefined) belongs -18.8% (inactive); to `COc1cccc(-n2cc(C(=O)NCc3cccc(Cl)c3)c3ccccc3c2=O)c1`, -9.19% (inactive); to `O=C(CSc1ccccc1)Nc1cccc(S(=O)(=O)N2CCCCC2)c1`, -39.5% (active). For `CC(Nc1nc(N2CCCC2)nc2ccccc12)c1ccccc1` (centres undefined), the activity change, negative = inhibition was -25.4% (inactive). To `O=C(O)c1ccc2c(c1)N(Cc1ccc(F)cc1)C(=O)c1ccccc1S2=O` (centres undefined) belongs -20.6% (inactive); to `Cc1ccc(Cn2c(C)c3cnn(CC(=O)NCc4ccccc4)c(=O)c3c2C)cc1`, -2.69% (inactive). Under `CN(Cc1ccccc1)CC(O)COc1ccc(CNCc2cc3ccccc3s2)cc1` (centres undefined) stands -41.2% (active). Consider `CCn1cc(C(=O)NCc2ccc3c(c2)OCO3)c2cc(OC)c(OC)cc2c1=O`, for which the activity change, negative = inhibition was -40.7% (active). To `CCn1cc(C(=O)N(C)Cc2ccccc2)c(=O)c2cc(S(=O)(=O)N3CCCCCC3)ccc21` belongs -14.7% (inactive). Under `CCOc1ccc(NC(=O)CSc2c3c(nc4ccccc24)CCCC3)cc1` stands -2.6% (inactive); under `Cc1cccc(OCCSc2nc3ccc(NC(=O)COc4ccccc4C)cc3s2)c1`, 5.79% (inactive); under `CCCCc1ccc(S(N)(=O)=O)cc1`, -32.1% (active). For `S=C(NN=C1CCN(Cc2ccccc2)CC1)NC1CCCCC1`, the activity change, negative = inhibition is 2.36% (inactive). Consider `Cc1ccc(C2CC(c3cccc(C)c3)n3nc(N)nc3N2)cc1` (centres undefined), for which the activity change, negative = inhibition was 9.87% (inactive). On to `COc1cc(NC(=O)c2cc3ccc4cccnc4c3[nH]2)cc(OC)c1OC`, for which the activity change, negative = inhibition was -1.04% (inactive). In the case of `CC1CCN(S(=O)(=O)c2ccc3ncn(CC(=O)N(C)C4CCCCC4)c(=O)c3c2)CC1`, the activity change, negative = inhibition was -7.06% (inactive).

For the compound `Cc1cc(C)cc(-n2c(SCC(=O)NCC3CCCO3)nc3c([nH]c4ccccc43)c2=O)c1` (centres undefined), the activity change, negative = inhibition was -4.35% (inactive). With `CC(C)(C)N1C(=O)[C@H]2[C@@H](c3ccc(Br)cc3)N3C(=O)N(c4cccc(Cl)c4)C(=O)[C@@]3(C)[C@H]2C1=O`, the activity change, negative = inhibition is -17.7% (inactive).

Regarding `CCOC(=O)c1cnc2c(C)cc(C)cc2c1Nc1ccc(N2CCOCC2)cc1`, the activity change, negative = inhibition was 15.4% (inactive). Under `COc1ccc(NC(=O)Cn2c(=O)n(Cc3ccc(C(=O)NCc4ccccc4Cl)cc3)c(=O)c3ccccc32)cc1` stands -5.19% (inactive); under `COc1ccc(CNC(=O)C2CCN(S(=O)(=O)N3CCOCC3)CC2)cc1`, -42.3% (active). Under `O=C(Nc1ccncc1)Nc1ccc(F)cc1` stands 9% (inactive); under `O=C(/C=C/c1ccc([N+](=O)[O-])cc1)NCCSCc1ccco1`, -97.8% (active); under `O=C(CCc1cn(Cc2ccc(F)cc2)c2ccccc12)NC1CCCCC1`, -2.06% (inactive). Under `CCOc1ccc(-c2nonc2NC(=O)c2oc3ccc(CC)cc3c2C)cc1` stands -6.14% (inactive).

For `Cc1cccc(-n2c(SCC(N)=O)nc3c(oc4ccccc43)c2=O)c1`, the activity change, negative = inhibition was -16.4% (inactive). As to `COC(=O)c1cccc(Cn2nnc3sc4c(c3c2=O)CCC(C(C)(C)C)C4)c1` (centres undefined), the activity change, negative = inhibition was 7.77% (inactive). To `COc1cc(CN2CCN(Cc3ccc(C)cc3)CC2)c([N+](=O)[O-])cc1OC` belongs 5.79% (inactive).

On to `N#C/C(=C\N1CCOCC1)S(=O)(=O)c1ccc(Cl)cc1`, for which the activity change, negative = inhibition was -41.8% (active). As to `Cc1ccc(NC(=O)Cn2nnc3sc4c(c3c2=O)CCC(C)C4)cc1` (centres undefined), the activity change, negative = inhibition is -17.2% (inactive).

For `CN(C)Cc1ccccc1C1(O)c2ccccc2CSc2ccccc21` (centres undefined), the activity change, negative = inhibition is -0.848% (inactive). To `Cc1ccc(CNC(=O)c2c(O)nc3c(C)cccn3c2=O)cc1` belongs 16.2% (inactive); to `C[C@H](NC(=O)C1CC(=O)N(c2ccc3c(c2)OCCO3)C1)C(=O)N1CCC(C(=O)O)CC1` (some centres undefined), 9.3% (inactive).

`Cc1nc2c(c(C)nn2-c2ccccc2)c(C)c1CCC(=O)NCCc1ccc(Cl)cc1`: the activity change, negative = inhibition is -0.289% (inactive). As for `O=C(NCc1ccc(F)cc1)c1ccc(Cn2c(SCc3ccc(F)cc3)nc3cccnc32)cc1`, the activity change, negative = inhibition is -10.7% (inactive). Under `CC(=O)c1sc(NC(=O)C2=NN(c3ccccc3)C(=O)CC2)nc1C` stands 2.3% (inactive). To `Cn1c(=O)oc2cc(S(=O)(=O)N3CCC(C(=O)Nc4ccc(OC(F)(F)F)cc4)CC3)ccc21` belongs -36.4% (active).
